# Results taken from the supplement of paper PMC6555819.
# Assays:
# Experiment in all cases: PBM binding z-score (relative to random genomic background probes); higher = stronger binding; sequences stand for … in GC…GCGATTGACAGCGTAGAATGAAGG
# [1] = system: RARb homodimer (NR concentration 270 nM)
# In short: (§1)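 For binding z-scores, the reference was random background probes on custom Agilent 4×180K protein-binding microarrays. These arrays were incubated 1 h with ligand-free nuclear receptor dimers in PBS pH 7.4, 2% milk, 0.02% Triton X-100, 1 mM DTT, 0.2 mg/mL BSA and 0.4 mg/ml salmon testes DNA. Fluorescence was scanned after antibody detection of each partner (one per run) and regression-normalized.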
# [2] = system: RARg:RXRa (NR concentration 270 nM, RXRa partner concentration 90 nM)
# In short: as §1
# [3] = system: RARg homodimer (NR concentration 270 nM)
# In short: as §1
# [4] = system: RXRa DBDmut IVT, anti-RXR (DBD mutation: RXRa K156A/R161A, NR concentration 90 nM)
# In short: as §1
# [5] = system: RXRa homodimer (NR concentration 180 nM)
# In short: as §1
# [6] = system: THRa:RXRa (NR concentration 90 nM, RXRa partner concentration 90 nM)
# In short: as §1
# [7] = system: THRa homodimer (NR concentration 90 nM)
# In short: as §1
# [8] = system: VDR homodimer (NR concentration 270 nM)
# In short: as §1
Sequence,PBM binding z-score [1],PBM binding z-score [2],PBM binding z-score [3],PBM binding z-score [4],PBM binding z-score [5],PBM binding z-score [6],PBM binding z-score [7],PBM binding z-score [8]
CTCGAAAGATCGTGCTCAGGTGAGTATACCAAAC,-0.0864,-0.0578,-0.229,-0.0478,-0.33,1.28,0.584,-0.082
CCAGACAGGGGAAAGGTAACTCAGTCTGGTACGC,0.183,0.177,-0.0948,-0.138,0.529,0.146,0.0595,-0.41
CCGACTGGGGCAAAGGTTACCATACTCAGTACGA,2.22,3.52,1.78,0.712,3.67,1.78,-0.211,-0.204
TCGGGTAGGTTAGTCGGGGCATTCAGCCAACATA,1.24,0.503,0.704,0.58,0.0388,1.57,1.21,1.08
TCTCGGAGGACACGAAGATCAGAGCTTTCCAGAG,0.193,0.499,1.05,0.0261,0.273,1.1,0.242,-0.899
TCTTGTAGATCAGAGGTTAAGAAAGCCGAAGCCT,0.579,0.522,0.221,0.653,1.5,0.868,-0.337,0.103
CCTTACGGGTCACTCCAGGTTTTAGCATCGGAGT,2.77,4.49,4.02,1.79,4.23,4.31,0.0902,1.74
CAAACTAGGTCAAGAGGTCAAAGCCCGCTTCCCG,5.64,8.19,7.34,2.92,7.83,4.46,2.47,3.87
CGTCAAAGTTCAACTATGGTAACGTAAAGCACGC,4.39,5.88,6.65,4.74,4.82,3.57,0.175,4.04
GTACGAAGGTGAATAGGTCGTTGATGAGTAGGCG,1.82,2.78,1.4,-0.12,1.81,0.742,-0.401,0.0149
TCTGCTAGGTCAACGATGGTTAGCTAATCTGCTA,2.99,3.97,5.29,1.1,2.75,2.9,0.466,-0.391
CCGACTGGAGCAAGGTTACCATAACGCACAGCCA,1.15,0.461,0.534,0.587,0.971,1.16,0.379,0.142
GCGACTGGGTCATCAGCAGGTTACCATAACTTAA,2.55,4.89,3.53,0.877,3.03,2.88,0.268,0.085
